# Laboratory results reported in PubChem BioAssay (NCATS).
# Results filed as inconclusive are left out. Entries that show only a call come without a potency. Activity calls are given as the source filed them. Unless noted, calls follow the shape of the dose curve; as a rule, active = well fitted curve in the direction sought with a large enough effect; inconclusive = small, poorly fitted or top-dose-only effect, or another doubt; inactive = no such curve, though single readings can be large; an effect the other way counts as inactive or inconclusive.
# Tests used:
# [1] = MultiTox-Fluor Cytotoxicity Assay - LYMP1-001 - Live Cells (AID 947)
# [2] = Cell Viability - LYMP2-003 (AID 965);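 also: potency is read from the fitted curve at half-maximal effect; cells exposed to compounds for 24 h before reading; nearly all actives have a fitted effect of over 50% in size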
# Method in brief: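 CellTiter-Glo luminescence (cellular ATP) after 24 h compound exposure at 37 C in complete medium; 2500 cells/well, 5 h settling beforehand. Concentration-response fitted to standard Hill equation for AC50. Tetraoctylammonium bromide served as positive control.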
# [3] = target: Luciferin 4-monooxygenase (Photinus pyralis) (UniProt P08659); assay: Biochemical firefly luciferase enzyme assay for NPC (AID 624030);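 also: purified P. pyralis luciferase at 10 nM with luciferin and ATP substrate; series mostly up to about 59 µM; nearly all actives have a fitted effect of over 70% in size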
# Method in brief: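 Purified P. pyralis luciferase at 10 nM in 50 mM Tris Acetate (final), luminescence read within 5 minutes of enzyme addition to compounds. Activity normalised to PTC124 versus DMSO; concentration-response curves classed by r2, magnitude and activity.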
# [4] = S16 Schwann cell PMP22 intronic element firefly luciferase assay (AID 624032); also: series mostly up to about 58 µM; nearly all actives have a fitted effect of over 30% in size
# Method in brief: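 Rat S16 Schwann cells stably carrying firefly luciferase driven by a PMP22 intronic element, in 10% FBS, treated 24 h at 37 C. ONE-Glo luminescence normalized to PTC124 control and DMSO (0%); curves classed by r2, magnitude and activity.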
# [5] = qHTS assay for small molecule antagonists of the retinoid-related orphan receptor gamma (ROR-gamma) signaling pathway - cell viability counter screen (AID 720652; active = well fitted curve in the direction sought with a large enough effect in the repeat runs; an effect the other way counts as inactive or inconclusive;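 also: CHO reporter cells with doxycycline-induced ROR-gamma expression; series mostly up to about 92 µM; compound exposure lasted 16 hr before ATP read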)
# Method in brief: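 Cytotoxicity is quantified via intracellular ATP (CellTiter-Glo luminescence) in doxycycline-induced CHO ROR response element-luciferase reporter cells treated with compound for 16 hr at 37 C, 5% CO2.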
# [6] = target: Peroxisome proliferator-activated receptor delta (Homo sapiens) (UniProt Q03181); assay: qHTS assay for small molecule agonists of peroxisome proliferator-activated receptor delta signaling (AID 588534; calls by dose curve)
# Method in brief: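 Reporter cells were plated and held 5 hrs at 37 C before compounds were added. After 18 hrs at 37 C, CCF4 dye was loaded for 2 hrs at RT and fluorescence measured.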
# [7] = target: Glucocorticoid receptor (Homo sapiens) (UniProt P04150); assay: qHTS assay for small molecule antagonists of glucocorticoid receptor signaling (AID 588533; active = well fitted inhibition curve with a large enough effect in the signal ratio, with a control signal flat, not every such curve was filed as active; the % refers to the signal ratio)
# Method in brief: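 Antagonist-mode qHTS: compound titrations added to GRE-bla HeLa cells, then dexamethasone 2 nM final; 18 h, 37 C. CCF4 FRET fluorescence normalized to dexamethasone and DMSO; IC50 from Hill fit.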
# [8] = qHTS assay for small molecule antagonists of peroxisome proliferator-activated receptor delta signaling (AID 588535; active = well fitted inhibition curve with a large enough effect in the signal ratio, with a control signal flat, not every such curve was filed as active; the % refers to the signal ratio;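 as to max response: cells co-treated with a PPAR-delta agonist as stimulator during compound exposure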); conditions: HEK293T PPARd-UAS-bla, beta-lactamase FRET ratio, 18 h; 460 nm channel
# Method in brief: (§1)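 Cells were seeded at 4000 per well in assay medium containing 2% charcoal/dextran FBS and held 5 hrs at 37 C. Compounds were then added for 18 hrs. CCF4 substrate was applied for 2 hrs at room temperature before fluorescence reading.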
# [9] = target: Peroxisome proliferator-activated receptor delta (Homo sapiens) (UniProt Q03181); assay: as above
# Method in brief: as §1
# [10] = target: Peroxisome proliferator-activated receptor gamma (Homo sapiens) (UniProt P37231); assay: qHTS assay for small molecule agonists of peroxisome proliferator-activated receptor gamma signaling (AID 588536; active = well fitted curve in the direction sought with a large enough effect in the signal ratio, with a control signal flat, not every such curve was filed as active; the % refers to the signal ratio)
# Method in brief: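 Test agents, titrated, stimulated HEK293 UAS-bla cells overnight (16 h, 37 C). Substrate CCF4 was then added for two hours at room temperature before fluorescence reading.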
# [11] = target: Vitamin D3 receptor (Homo sapiens) (UniProt P11473); assay: qHTS assay for small molecule antagonists of vitamin D receptor signaling (AID 588541; calls by dose curve;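 also: receptor activated by calcitriol during compound treatment; series mostly up to about 77 µM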)
# Method in brief: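 VDR-UAS-bla HEK293T cells in 2% charcoal-stripped FBS were stimulated with 1-alpha,25-dihydroxyvitamin D3 (3 nM final) plus compound for 16 h at 37 C. The beta-lactamase CCF4 readout was normalized to 50 nM agonist and DMSO, and Hill fits gave IC50.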
# [12] = target: Vitamin D3 receptor (Homo sapiens) (UniProt P11473); assay: qHTS assay for small molecule agonists of vitamin D receptor signaling (AID 588543; calls by dose curve)
# Method in brief: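 β-lactamase reporter, VDR-UAS-bla HEK293T, agonist mode. Cells plated 5 h at 37 °C, compound titration 16 h at 37 °C, CCF4 dye 2 h RT, ratio 460/530 nm. Hill fit → EC50, efficacy vs 50 nM 1α,25-(OH)2D3.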
# [13] = qHTS assay for small molecule agonists of retinoid X receptor alpha signaling (AID 588544; calls by dose curve); conditions: HEK293T RXRa-UAS-bla, beta-lactamase reporter, 18 h; 530 nm emission
# [14] = target: Retinoic acid receptor RXR-alpha (Homo sapiens) (UniProt P19793); assay: as above
# [15] = target: Thyroid hormone receptor beta (Homo sapiens) (UniProt P10828); assay: qHTS assay for small molecule agonists of thyroid hormone receptor beta signaling (AID 588545; calls by dose curve)
# Method in brief: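 Cells (2500/well) were seeded, incubated 4 hrs at 37 C, dosed with a compound series, incubated 18 hrs, loaded with CCF4 dye for 2 hrs at RT, then read for fluorescence. Data were scaled between DMSO (0%) and 10 nM T3 (100%).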
# [16] = qHTS assay for small molecule antagonists of retinoid X receptor alpha signaling (AID 588546; active = well fitted inhibition curve with a large enough effect in the signal ratio, with a control signal flat, not every such curve was filed as active; the % refers to the signal ratio;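 also: cells stimulated with 9-cis-retinoic acid as agonist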); conditions: HEK293T RXRa-UAS-bla, beta-lactamase ratio, antagonist mode; measured here: W530 green channel, cytotoxicity proxy
# Method in brief: (§2)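 Beta-lactamase reporter inhibition, read as CCF4 fluorescence ratio (ex 405, em 460/530 nm) after 2 h at RT. HEK293T UAS-bla cells, 2500/well, were stimulated with 9-cis-RA at 500 or 100 nM final alongside test compound for 18 h at 37 C.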
# [17] = target: Retinoic acid receptor RXR-alpha (Homo sapiens) (UniProt P19793); assay: as above; conditions: HEK293T RXRa-UAS-bla, beta-lactamase ratio, antagonist mode
# Method in brief: as §2
# [18] = target: Thyroid hormone receptor beta (Homo sapiens) (UniProt P10828); assay: qHTS assay for small molecule antagonists of thyroid hormone receptor beta signaling (AID 588547; active = well fitted inhibition curve with a large enough effect in the signal ratio, with a control signal flat, not every such curve was filed as active; the % refers to the signal ratio;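 also: cells stimulated with 0.4 nM T3 agonist during compound exposure; series mostly up to about 77 µM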); conditions: TR-UAS-bla HEK293, beta-lactamase ratio, antagonist mode, 18 h
# Method in brief: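 TR-UAS-bla GripTite HEK293 cells in 2% charcoal/dextran FBS medium; compounds 0.59 nM to 92 uM with T3 at 0.4nM final, 18 h at 37 C. Beta-lactamase read by CCF4 fluorescence (460/530 nm); Hill fits gave IC50 and efficacy.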
# [19] = qHTS assay for small molecule activators of the p53 signaling pathway (AID 651743; active = well fitted activation curve with a large enough effect in the signal ratio, not every such curve was filed as active; the % refers to the signal ratio; also: series mostly up to about 92 µM); conditions: HCT-116 p53RE-bla, beta-lactamase FRET ratio, 16 h; activation: stronger effect = higher value
# Method in brief: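 HCT-116 p53RE-bla, 4,000 cells/well; 5 h settle; cpd/DMSO 16 h, 37 C; LiveBLAzer B/G 2 h RT; fluorescence intensity.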
# [20] = qHTS assay for small molecule activators of the nuclear factor-kappa B (NF-kB) signaling pathway (AID 651749; active = well fitted activation curve with a large enough effect in the signal ratio; the % refers to the signal ratio; also: series mostly up to about 77 µM); conditions: NF-kB-bla ME-180 cells, beta-lactamase FRET ratio, 16 h; activation: stronger effect = higher value
# Method in brief: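 Incubation lasted 16 hr at 37C in 5% CO2 after 23 nL compound addition to ME-180 NF-kB-bla cells. Activation appears as beta-lactamase-mediated FRET loss.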
# [21] = qHTS assay for environmental chemicals that activate the Aryl hydrocarbon Receptor (AhR) signaling pathway (AID 651777); conditions: 1A2-DRE human hepatoma cells, luciferase, 24 h; activation: stronger effect = higher value; also: nearly all actives have a fitted effect of over 15% in size
# Method in brief: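 1A2-DRE human hepatoma reporter line; 1,200 cells/well; cmpd or DMSO 24 h, 37 C/5% CO2; One-Glo 30 min RT; luciferase lum.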
# [22] = target: Peroxisome proliferator-activated receptor alpha (Homo sapiens) (UniProt Q07869); assay: qHTS assay for small molecule agonists of the peroxisome proliferator-activated receptor alpha (PPARalpha) signaling pathway (AID 651778); conditions: PathHunter PPARalpha complementation, chemiluminescence, 6 h; max response: stronger effect = higher value
# Method in brief: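 Enzyme-fragment complementation assay in which ligand-bound PPARalpha translocates and forms an active enzyme that generates chemiluminescence. Cells were plated overnight, exposed to compound for 6 hr at 37 C, and then given detection reagent for 60 min at room temperature.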
# [23] = qHTS assay for small molecule agonists of the antioxidant response element (ARE) signaling pathway measured by Nrf2-dependant transcriptional activity (AID 720636; active = well fitted curve in the direction sought with a large enough effect in the repeat runs; an effect the other way counts as inactive or inconclusive;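 also: HepG2 cells with an ARE-driven luciferase reporter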)
# Method in brief: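 Cells: ARE-luc HepG2 with Nrf2-responsive luciferase. Medium contained 1% dialyzed FBS. Compound exposure lasted 16 hr at 37 C and 5% CO2, followed by ONE-Glo luciferase detection.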
# [24] = qHTS assay for small molecule agonists of the antioxidant response element (ARE) signaling pathway measured by Nrf2-dependant transcriptional activity - cell viability counter screen (AID 720653; active = well fitted curve in the direction sought with a large enough effect in the repeat runs; an effect the other way counts as inactive or inconclusive); conditions: ARE-bla HepG2 viability, CellTiter-Glo ATP luminescence, 16 h; max response: stronger effect = lower value
# Method in brief: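 ARE-bla HepG2 cells treated with compounds for 16 h at 37C; this counter screen measures viability as intracellular ATP by CellTiter-Glo luminescence after 30 min at room temperature.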
# [25] = qHTS assay for cell viability of HEK293 cells (AID 743288); conditions: ATP luminescence (CellTiter-Glo), 18 h; max response: stronger effect = lower value; also: nearly all actives have a fitted effect of over 50% in size
# Method in brief: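 Environmental chemicals tested in qHTS format against parental HEK293 cells; 18 h treatment, 37 C; read-out ATP luminescence (CellTiter-Glo), 30 min RT development.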
# [26] = qHTS assay for cell viability of the p53RE-bla HCT-116 cell line (AID 743292); also: nearly all actives have a fitted effect of over 55% in size
# Method in brief: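 HCT-116 p53RE-bla cells seeded 4,000/well; 5 h at 37 C; compound (DMSO) added; 16 h at 37 C; CellTiter-Glo added, 30 min RT; luminescence read.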
# [27] = qHTS assay for small molecule activators of the human pregnane X receptor (PXR) signaling pathway (AID 720659; call rule not given here)
# Sequence of Peroxisome proliferator-activated receptor delta (Homo sapiens) (Q03181 whole entry, looked up): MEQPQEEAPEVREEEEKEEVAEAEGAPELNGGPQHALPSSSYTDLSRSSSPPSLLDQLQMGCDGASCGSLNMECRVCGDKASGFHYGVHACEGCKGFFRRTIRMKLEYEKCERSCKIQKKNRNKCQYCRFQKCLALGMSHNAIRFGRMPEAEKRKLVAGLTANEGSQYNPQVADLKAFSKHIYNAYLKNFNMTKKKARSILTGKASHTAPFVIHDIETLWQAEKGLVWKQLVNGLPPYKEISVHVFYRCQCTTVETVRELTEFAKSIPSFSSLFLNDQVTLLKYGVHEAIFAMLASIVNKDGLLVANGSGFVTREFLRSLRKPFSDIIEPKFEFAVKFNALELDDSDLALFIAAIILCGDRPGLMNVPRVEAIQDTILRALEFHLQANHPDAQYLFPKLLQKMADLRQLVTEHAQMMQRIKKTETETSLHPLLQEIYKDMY
# Sequence of Thyroid hormone receptor beta (Homo sapiens) (P10828 whole entry, looked up): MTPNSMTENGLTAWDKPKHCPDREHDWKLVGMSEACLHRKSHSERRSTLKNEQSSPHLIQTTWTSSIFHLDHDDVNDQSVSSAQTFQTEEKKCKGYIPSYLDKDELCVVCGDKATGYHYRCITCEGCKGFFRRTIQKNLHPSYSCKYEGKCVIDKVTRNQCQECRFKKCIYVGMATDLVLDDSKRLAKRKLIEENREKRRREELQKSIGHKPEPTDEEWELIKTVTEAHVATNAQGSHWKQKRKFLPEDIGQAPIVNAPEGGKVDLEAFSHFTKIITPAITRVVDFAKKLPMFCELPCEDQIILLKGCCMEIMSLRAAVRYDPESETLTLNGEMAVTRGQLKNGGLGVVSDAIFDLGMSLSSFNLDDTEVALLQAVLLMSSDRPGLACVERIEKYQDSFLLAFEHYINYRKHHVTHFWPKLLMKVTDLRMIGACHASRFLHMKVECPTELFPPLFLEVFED
# Sequence of Retinoic acid receptor RXR-alpha (Homo sapiens) (P19793 whole entry, looked up): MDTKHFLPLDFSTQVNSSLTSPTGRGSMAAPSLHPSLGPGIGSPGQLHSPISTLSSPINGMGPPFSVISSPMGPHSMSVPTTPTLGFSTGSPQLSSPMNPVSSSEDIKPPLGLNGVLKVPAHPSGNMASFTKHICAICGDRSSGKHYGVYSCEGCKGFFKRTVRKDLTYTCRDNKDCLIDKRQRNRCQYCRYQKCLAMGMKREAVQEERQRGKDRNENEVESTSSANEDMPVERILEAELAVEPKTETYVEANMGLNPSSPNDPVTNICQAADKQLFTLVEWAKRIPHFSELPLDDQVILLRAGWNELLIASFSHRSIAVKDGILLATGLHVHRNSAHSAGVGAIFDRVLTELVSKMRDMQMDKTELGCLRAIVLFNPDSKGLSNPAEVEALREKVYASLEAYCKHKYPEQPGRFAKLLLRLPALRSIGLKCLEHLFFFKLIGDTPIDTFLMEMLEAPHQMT
# Sequence of Vitamin D3 receptor (Homo sapiens) (P11473 whole entry, looked up): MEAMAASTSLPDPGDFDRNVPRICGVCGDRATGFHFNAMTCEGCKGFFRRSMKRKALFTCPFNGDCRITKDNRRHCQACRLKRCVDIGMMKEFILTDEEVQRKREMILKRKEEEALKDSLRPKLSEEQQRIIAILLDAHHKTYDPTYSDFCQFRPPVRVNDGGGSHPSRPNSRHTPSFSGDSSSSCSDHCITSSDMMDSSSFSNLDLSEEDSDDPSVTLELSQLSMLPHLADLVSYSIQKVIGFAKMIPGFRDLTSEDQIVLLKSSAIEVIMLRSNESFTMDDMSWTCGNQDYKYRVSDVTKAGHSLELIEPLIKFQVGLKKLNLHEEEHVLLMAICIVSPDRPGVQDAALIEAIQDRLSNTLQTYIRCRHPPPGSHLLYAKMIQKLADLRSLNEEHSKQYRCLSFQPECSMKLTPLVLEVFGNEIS
# Sequence of Glucocorticoid receptor (Homo sapiens) (P04150 whole entry, looked up): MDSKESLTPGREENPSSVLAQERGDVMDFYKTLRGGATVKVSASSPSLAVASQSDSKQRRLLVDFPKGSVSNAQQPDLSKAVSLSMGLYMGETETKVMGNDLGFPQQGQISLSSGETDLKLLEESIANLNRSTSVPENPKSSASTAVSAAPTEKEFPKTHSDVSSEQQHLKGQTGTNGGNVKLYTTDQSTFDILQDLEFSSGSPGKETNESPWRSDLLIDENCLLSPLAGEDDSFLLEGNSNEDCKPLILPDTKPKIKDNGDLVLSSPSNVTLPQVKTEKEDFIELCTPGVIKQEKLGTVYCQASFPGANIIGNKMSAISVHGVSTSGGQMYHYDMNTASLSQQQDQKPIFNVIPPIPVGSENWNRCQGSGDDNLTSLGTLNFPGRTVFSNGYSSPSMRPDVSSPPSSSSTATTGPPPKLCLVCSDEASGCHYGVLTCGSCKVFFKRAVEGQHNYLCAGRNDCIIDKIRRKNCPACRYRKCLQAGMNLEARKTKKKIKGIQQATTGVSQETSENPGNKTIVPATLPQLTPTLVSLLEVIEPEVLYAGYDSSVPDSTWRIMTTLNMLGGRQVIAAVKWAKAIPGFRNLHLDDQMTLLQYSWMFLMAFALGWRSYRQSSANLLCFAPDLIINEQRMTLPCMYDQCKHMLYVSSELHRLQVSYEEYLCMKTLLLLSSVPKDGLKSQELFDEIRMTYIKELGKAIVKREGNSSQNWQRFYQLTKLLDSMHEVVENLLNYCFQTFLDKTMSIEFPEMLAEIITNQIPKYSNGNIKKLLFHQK
# Sequence of Peroxisome proliferator-activated receptor gamma (Homo sapiens) (P37231 whole entry, looked up): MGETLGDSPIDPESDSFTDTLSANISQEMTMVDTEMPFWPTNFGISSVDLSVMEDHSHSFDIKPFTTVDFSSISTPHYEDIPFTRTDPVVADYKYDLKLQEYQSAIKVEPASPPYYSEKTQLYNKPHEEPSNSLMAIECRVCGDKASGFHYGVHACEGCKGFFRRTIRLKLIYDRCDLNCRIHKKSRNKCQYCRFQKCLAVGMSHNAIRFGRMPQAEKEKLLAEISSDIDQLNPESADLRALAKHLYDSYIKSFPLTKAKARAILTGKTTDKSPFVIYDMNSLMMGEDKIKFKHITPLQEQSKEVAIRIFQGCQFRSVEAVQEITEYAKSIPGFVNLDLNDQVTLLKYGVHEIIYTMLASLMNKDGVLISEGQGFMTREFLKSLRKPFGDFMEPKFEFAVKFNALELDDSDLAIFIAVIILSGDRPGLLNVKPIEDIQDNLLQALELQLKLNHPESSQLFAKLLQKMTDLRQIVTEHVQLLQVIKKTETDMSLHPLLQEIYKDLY
# Sequence of Peroxisome proliferator-activated receptor alpha (Homo sapiens) (Q07869 whole entry, looked up, the tested form may be a part): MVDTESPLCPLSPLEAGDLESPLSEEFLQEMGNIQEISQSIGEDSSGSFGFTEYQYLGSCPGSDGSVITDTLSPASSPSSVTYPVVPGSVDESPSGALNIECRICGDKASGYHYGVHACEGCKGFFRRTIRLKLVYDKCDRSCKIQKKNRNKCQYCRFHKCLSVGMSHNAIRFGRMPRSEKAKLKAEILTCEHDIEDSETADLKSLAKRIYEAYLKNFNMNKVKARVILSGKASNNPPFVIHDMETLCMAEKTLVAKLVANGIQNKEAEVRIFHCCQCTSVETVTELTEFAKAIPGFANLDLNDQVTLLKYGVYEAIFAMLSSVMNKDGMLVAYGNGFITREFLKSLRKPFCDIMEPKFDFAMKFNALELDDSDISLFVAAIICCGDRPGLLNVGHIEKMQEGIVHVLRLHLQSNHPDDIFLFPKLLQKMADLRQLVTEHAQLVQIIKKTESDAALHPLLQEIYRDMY
# Sequence of Luciferin 4-monooxygenase (Photinus pyralis) (P08659 whole entry, looked up): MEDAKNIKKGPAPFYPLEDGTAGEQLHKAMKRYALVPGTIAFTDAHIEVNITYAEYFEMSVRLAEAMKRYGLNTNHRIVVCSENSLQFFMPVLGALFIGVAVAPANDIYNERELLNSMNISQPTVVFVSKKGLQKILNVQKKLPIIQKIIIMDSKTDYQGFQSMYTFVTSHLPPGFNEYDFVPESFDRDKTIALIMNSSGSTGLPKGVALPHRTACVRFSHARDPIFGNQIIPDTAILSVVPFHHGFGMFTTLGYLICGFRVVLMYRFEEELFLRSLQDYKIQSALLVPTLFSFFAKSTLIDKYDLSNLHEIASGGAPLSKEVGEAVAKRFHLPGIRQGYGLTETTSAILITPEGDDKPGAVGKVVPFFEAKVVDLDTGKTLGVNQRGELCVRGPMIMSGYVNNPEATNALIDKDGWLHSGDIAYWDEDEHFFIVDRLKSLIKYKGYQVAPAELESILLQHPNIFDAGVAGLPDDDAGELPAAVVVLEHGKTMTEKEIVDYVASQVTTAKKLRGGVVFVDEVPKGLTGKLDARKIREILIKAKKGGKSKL
structure (smiles),measurement,setting,value
CN(C)C=O,Potency,[1],inactive
Nc1ccc(-c2ccc(N)c(O)c2)cc1O,Potency,[2],50.1 µM (active)
ClC(Cl)Cl,Potency,[3],inactive
CN(C)CCCCCCN(C)C,Potency,[4],inactive
c1ccccc1,Potency,[5],inactive
ClCCl,outcome,[6],inactive
CC/C(=N\OC/C=C/Cl)C1=C(O)CC(C2CCOCC2)CC1=O (stereo not drawn),Potency,[7],inactive
same,outcome,[6],inactive
same,max response,[8],17.7%
same,Potency,[9],inactive
same,Potency,[10],inactive
same,Potency,[11],inactive
same,outcome,[12],inactive
same,max response,[13],-4.82%
same,Potency,[14],inactive
same,Potency,[15],inactive
same,max response,[16],0.449%
same,max response,[17],3.36% (inactive)
same,activity change % (negative = inhibition),[18],-7.66% (inactive)
same,activation,[19],-3.67% (inactive)
same,activation,[20],-1.9% (inactive)
same,activation,[21],0.936% (inactive)
same,max response,[22],-0.709% (inactive)
same,Potency,[23],inactive
same,max response,[24],1.41% (inactive)
same,max response,[25],3.9% (inactive)
same,Potency,[26],inactive
same,outcome,[27],inactive
